Test [1] in a line: small molecules captured by biotinylated probe aFSTL3 – biochemical, small-molecule microarray, fluorescence 635/667, stem cell growth factor project, primary screen (AID 1064).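 Note: measures binding of the biotinylated anti-FSTL3 antibody to printed compounds.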 Conditions: higher = more signal.
The nature of test [2]: binders from COS7 lysate, DM2A8 probe, primary screen, torsin A project, cell lysate, small-molecule microarray, fluorescence 635/667 (AID 1065). Conditions: higher = more signal, COS7 lysate expressing mutant human TOR1A.
A short description of test [3]: small molecules captured by biotinylated probe aFGF2 – biochemical, small-molecule microarray, fluorescence 635/667, stem cell growth factor project, primary screen (AID 1067).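 Note: measures binding of biotinylated aFGF2 protein to printed compounds on slides; z-score merges feature fluorescence and signal-to-noise across triplicate slides.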 The conditions noted are these: higher = more signal.
Test [4] in a line: small molecules captured by biotinylated probe aFGF10 – biochemical, small-molecule microarray, fluorescence 635/667, stem cell growth factor project, primary screen (AID 1071).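 Note: score merges 667 nm spot intensity and signal to noise from triplicate slides.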 Conditions: higher = more signal.
For test [5], the target named is Neurogenic locus notch homolog protein 2 (Homo sapiens) (UniProt Q04721). In words: small molecules binding Notch2 protein – biochemical, small-molecule microarray, 635 nm fluorescence, stem cell growth factors, primary screen (AID 1073). The conditions noted are these: higher = more signal.
In test [6] the target is Pro-neuregulin-1, membrane-bound isoform (Homo sapiens) (UniProt Q02297). In words: small molecules binding neuregulin-1 protein – biochemical, small-molecule microarray, fluorescence 635/667, psychiatric disease protein project, primary screen (AID 1075).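 Note: score combines 667 nm spot fluorescence with signal to noise.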 Conditions: NRG1 binding, 635 nm fluorescence, higher = more signal.
Chain of Pro-neuregulin-1, membrane-bound isoform (Homo sapiens) (Q02297 whole entry, looked up, the tested form may be a part, canonical isoform): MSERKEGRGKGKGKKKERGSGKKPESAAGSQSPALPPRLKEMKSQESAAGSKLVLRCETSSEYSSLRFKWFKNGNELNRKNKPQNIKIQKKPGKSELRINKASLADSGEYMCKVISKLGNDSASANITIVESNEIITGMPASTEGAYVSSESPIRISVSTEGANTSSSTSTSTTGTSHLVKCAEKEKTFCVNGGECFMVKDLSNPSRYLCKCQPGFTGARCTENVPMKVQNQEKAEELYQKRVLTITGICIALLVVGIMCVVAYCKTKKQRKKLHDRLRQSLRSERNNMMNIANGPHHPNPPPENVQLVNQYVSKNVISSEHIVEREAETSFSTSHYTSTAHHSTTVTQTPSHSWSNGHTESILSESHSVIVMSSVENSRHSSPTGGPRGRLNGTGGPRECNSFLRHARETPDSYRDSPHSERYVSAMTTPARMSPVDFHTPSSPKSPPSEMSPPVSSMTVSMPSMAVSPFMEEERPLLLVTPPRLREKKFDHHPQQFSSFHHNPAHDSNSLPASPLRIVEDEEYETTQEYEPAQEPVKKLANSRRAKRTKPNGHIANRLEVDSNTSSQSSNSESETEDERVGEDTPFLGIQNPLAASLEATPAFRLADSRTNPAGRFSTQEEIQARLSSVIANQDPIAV
The test system of test [7] is Neuregulin-1 EGF-like domain. Briefly: small molecules binding NRG1 EGF domain – biochemical, small-molecule microarray, 635 nm fluorescence, primary screen (AID 1081).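 Note: binding of the protein to compounds printed on small-molecule microarray slides.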 Conditions: higher = more signal.
Test [8] can be described thus: FRG1 expression reporter modulators in myotubes – cell-based, C2C12 myotubes, firefly/Renilla luciferase, luminescence, FRG1 inhibition for FSHD, primary screen (AID 1084). Conditions: FRG1 promoter luciferase, higher = more signal, called active from +8 up or from −8 down.
Test [9] in a line: small molecules captured by biotinylated probe aFST – biochemical, small-molecule microarray, fluorescence 635/667, stem cell growth factor project, primary screen (AID 1086).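 Note: score merges 667 nm fluorescence with signal-to-noise of each printed compound spot.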 The conditions noted are these: higher = more signal.
Test [10] in a line: binders of probe aHhip on microarray, primary screen, stem cell growth factor project, biochemical, small-molecule microarray, fluorescence 635/667 (AID 1087).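 Note: score merges spot fluorescence at 667nm with spot signal to noise ratio.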 The conditions noted are these: higher = more signal.
In test [11] the test system is PRMT1 (protein arginine N-methyltransferase 1). Briefly: small molecules binding arginine methyltransferase PRMT1 – biochemical, small-molecule microarray, 635 nm fluorescence, primary screen (AID 1088).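 Note: binding of Prmt1 protein to compounds spotted on small-molecule microarray slides.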 Conditions: higher = more signal.
The nature of test [12]: growth effects on S. cerevisiae YJM789 – YJM789 clinical isolate, OD600, 24 h, basal, primary screen (AID 1089).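 Note: growth of clinical yeast isolate S. cerevisiae YJM 789 seeded 1000 cells per well; test concentration not given here.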 The conditions noted are these: higher = more signal, called active from +8 up or from −8 down.
Test [13] can be described thus: S. pombe growth modifiers, basal conditions – strain 972, OD600, 24 h, no modulator, primary screen (AID 1090).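 Note: basal condition with compound alone and no growth modifier present; test concentration not given here.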 The conditions noted are these: S. pombe 972 growth, higher = more signal, called active from +8 up or from −8 down.
Test [14] can be described thus: budding yeast growth modifiers under rapamycin – strain BY4716, OD600, 96 h, primary screen (AID 1091). Note: test concentration not given here. The conditions noted are these: S. cerevisiae BY4716 + rapamycin, higher = more signal, called active from +8 up or from −8 down.
The target in test [15] is Torsin-1A-interacting protein 2 (Homo sapiens) (UniProt Q8NFQ8). Briefly: small molecules binding lysate-expressed LULL1 – cell lysate, human LULL1 lysate, 635/667 nm fluorescence, primary screen (AID 1092).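 Note: probe is lysate of COS7 cells overexpressing human LULL1; score merges per-feature 667 nm fluorescence with signal-to-noise.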 The conditions noted are these: small-molecule microarray, hLULL1 lysate binding, 635 nm fluorescence; higher = more signal.
Chain of Torsin-1A-interacting protein 2 (Homo sapiens) (Q8NFQ8 whole entry, looked up): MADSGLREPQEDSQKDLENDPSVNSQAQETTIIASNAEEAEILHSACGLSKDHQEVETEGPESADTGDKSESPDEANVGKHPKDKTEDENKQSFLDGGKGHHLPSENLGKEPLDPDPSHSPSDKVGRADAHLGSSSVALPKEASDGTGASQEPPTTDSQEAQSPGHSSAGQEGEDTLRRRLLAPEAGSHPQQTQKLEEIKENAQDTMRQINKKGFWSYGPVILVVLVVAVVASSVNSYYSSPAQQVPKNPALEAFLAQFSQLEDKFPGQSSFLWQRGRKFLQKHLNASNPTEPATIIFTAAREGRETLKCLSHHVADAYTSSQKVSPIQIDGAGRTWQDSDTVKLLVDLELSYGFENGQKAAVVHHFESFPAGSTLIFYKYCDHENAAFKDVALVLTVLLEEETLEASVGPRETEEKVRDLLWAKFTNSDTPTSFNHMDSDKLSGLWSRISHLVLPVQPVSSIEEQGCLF
Test [16] is described as follows: optical density change of DRC41 E. coli – strain DRC41, OD650, 24 h, E. coli filamentation project, primary screen (AID 1093).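 Note: MC1000 strain lacking acrAB efflux and sulA so SOS filamentation is blocked; test concentration not given here.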 The conditions noted are these: E. coli DRC41 growth, higher = more signal, called active from +8 up or from −8 down.
Test [17] in a line: probe aLefty2 binding to arrayed compounds – biochemical, biotinylated probe, 635/667 nm fluorescence, primary screen (AID 1094).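 Note: score merges spot fluorescence near 667 nm with spot signal-to-noise ratio.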 The conditions noted are these: small-molecule microarray, higher = more signal.
The test system of test [18] is Noggin (protein binding on small-molecule microarray). Briefly: small molecules binding Noggin protein – biochemical, 635/667 nm fluorescence, primary screen (AID 1095).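 Note: score merges 667 nm feature fluorescence with signal to noise over triplicate slides.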 The conditions noted are these: 635 nm fluorescence, higher = more signal.
The target of test [19] is Neurogenic locus notch homolog protein 3 (Homo sapiens) (UniProt Q9UM47). Briefly: small molecules binding NOTCH3 protein – biochemical, 635/667 nm fluorescence, primary screen (AID 1096). Conditions: small-molecule microarray, 635 nm fluorescence, higher = more signal.
Chain of Neurogenic locus notch homolog protein 3 (Homo sapiens) (Q9UM47 whole entry, looked up): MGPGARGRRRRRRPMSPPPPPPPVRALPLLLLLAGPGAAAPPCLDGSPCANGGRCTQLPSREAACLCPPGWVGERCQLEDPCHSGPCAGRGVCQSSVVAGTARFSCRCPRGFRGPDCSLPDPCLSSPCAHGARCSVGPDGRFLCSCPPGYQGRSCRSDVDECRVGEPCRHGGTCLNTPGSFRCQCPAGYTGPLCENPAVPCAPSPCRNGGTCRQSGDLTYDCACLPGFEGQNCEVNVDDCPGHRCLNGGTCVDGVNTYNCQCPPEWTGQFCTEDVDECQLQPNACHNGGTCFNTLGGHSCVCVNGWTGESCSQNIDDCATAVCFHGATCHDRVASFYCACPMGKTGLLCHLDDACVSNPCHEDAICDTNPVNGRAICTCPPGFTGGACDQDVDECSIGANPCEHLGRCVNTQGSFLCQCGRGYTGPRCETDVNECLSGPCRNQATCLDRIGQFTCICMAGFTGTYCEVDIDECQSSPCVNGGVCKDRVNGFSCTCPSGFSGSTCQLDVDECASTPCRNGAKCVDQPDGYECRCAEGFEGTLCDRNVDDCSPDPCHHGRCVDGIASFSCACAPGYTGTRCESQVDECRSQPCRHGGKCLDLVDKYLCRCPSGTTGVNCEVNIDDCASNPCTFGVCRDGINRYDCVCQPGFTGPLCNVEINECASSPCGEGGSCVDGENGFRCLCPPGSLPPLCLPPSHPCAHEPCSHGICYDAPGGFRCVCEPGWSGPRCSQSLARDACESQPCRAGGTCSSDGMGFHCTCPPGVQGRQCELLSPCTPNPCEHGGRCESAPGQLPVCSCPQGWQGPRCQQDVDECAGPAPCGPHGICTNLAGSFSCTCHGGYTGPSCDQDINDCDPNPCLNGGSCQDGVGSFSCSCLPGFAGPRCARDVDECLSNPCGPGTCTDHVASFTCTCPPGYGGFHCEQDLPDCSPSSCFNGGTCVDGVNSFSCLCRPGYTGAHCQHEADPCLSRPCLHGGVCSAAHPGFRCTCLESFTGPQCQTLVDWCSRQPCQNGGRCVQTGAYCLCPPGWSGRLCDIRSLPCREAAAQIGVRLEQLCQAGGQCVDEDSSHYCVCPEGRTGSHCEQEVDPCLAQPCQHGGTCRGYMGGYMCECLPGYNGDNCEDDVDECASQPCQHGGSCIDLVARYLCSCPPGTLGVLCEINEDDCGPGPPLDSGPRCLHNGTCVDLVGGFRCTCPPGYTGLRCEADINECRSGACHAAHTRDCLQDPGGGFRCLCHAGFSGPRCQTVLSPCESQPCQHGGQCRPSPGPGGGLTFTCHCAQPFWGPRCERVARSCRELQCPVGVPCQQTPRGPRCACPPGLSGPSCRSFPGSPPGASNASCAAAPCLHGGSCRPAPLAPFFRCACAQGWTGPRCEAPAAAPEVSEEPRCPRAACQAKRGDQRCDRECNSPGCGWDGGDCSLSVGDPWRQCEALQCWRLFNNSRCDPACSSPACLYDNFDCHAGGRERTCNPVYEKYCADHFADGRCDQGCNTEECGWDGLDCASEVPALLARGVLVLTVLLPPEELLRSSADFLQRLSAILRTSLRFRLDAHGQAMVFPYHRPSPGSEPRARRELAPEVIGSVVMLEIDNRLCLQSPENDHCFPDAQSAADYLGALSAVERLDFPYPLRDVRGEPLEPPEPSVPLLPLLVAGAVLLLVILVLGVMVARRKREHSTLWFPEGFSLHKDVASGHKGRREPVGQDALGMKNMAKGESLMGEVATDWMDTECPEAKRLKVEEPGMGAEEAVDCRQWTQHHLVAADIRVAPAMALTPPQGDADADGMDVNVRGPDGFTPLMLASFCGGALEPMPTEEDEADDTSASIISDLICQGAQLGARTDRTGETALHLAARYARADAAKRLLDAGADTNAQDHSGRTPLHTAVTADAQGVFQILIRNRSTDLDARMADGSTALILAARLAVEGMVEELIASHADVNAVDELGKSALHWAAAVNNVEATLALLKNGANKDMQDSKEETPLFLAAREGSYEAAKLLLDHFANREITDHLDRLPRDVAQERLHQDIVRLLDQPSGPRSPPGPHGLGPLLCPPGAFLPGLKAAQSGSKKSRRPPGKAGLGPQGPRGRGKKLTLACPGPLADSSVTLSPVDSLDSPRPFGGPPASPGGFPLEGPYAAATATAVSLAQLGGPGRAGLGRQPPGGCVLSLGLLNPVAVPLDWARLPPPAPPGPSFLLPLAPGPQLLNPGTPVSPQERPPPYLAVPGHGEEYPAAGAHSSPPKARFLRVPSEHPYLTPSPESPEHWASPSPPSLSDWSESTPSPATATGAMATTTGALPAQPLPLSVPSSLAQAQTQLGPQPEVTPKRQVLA
The nature of test [20]: probe aEGFR binding to arrayed compounds – biochemical, biotinylated probe, 635/667 nm fluorescence, primary screen (AID 1097).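 Note: probe is a biotinylated anti-EGFR antibody binding compounds printed on slides; score combines fluorescence near 667 nm and signal to noise of each spot.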 Conditions: small-molecule microarray, higher = more signal.

Molecules are shown by their SMILES. Active and inactive are the calls of the source.

`O=C1OCC=C[C@H]2OC34C=CCN(c5ccc6ccccc6c5)C(=O)[C@H]3N(CCCO)C(=O)[C@@H]4[C@@H]12` (stereo not given in full): the composite z-score in [1] was 0.714; in [2] it was -2.17; in test [3], -0.102; in test [4], -0.657; in [5] it was -0.894; in test [6], -0.0772. Further, the composite z-score in test [7] is 1.59; in [9], -0.234; in test [10], 0.0515; in test [11] it was -0.3; in test [15], -0.309; in test [17], 0.0061. For the same compound, the composite z-score in test [18] was 0.0654; in [19], 0.0404; in test [20], -0.186. Further, the z-score in test [8] is 0.389 (inactive); in test [12], 0.0281 (inactive); in test [13], -0.318 (inactive); in test [14] it was 0.0596 (inactive); in test [16], 0.993 (inactive).

As to `COCCOC(=O)N1C(=O)[C@@]2(c3cc(C#CCCO)ccc31)[C@H](c1ccccc1OCCO)N1[C@H](c3ccccc3)[C@H](c3ccccc3)OC(=O)[C@H]1[C@@H]2C(=O)N1CCN(c2ncccn2)CC1`, the composite z-score in test [1] was 0.546; in test [2], -0.481; in test [3], 0.0763; in test [4] it was 0.949; in test [5], 1.55; in test [6] it was 1.66. Moreover, the composite z-score in test [7] was 1.26; in [9], 1.4; in test [10], 0.463; in test [11], 1.54; in test [15] it was 2.32; in [17] it was 0.571. Besides, the composite z-score in [18] is 0.725; in test [19], 1.03; in test [20], 0.339. Moreover, the z-score is -1.54 (inactive) in test [8]; 1.24 (inactive) in test [12]; 1.08 (inactive) in test [13]; 3.94 (inactive) in [14]; -0.27 (inactive) in [16].

Take `CCOc1cc(C(O)C2C=CC3C(=O)N(c4ccccc4)C(=O)C3N2Nc2ccc([N+](=O)[O-])cc2)ccc1O` (stereo not given): the composite z-score in test [1] is -0.549; in [2] it was 0.23; in test [3], 0.0139; in [4], 0.516; in test [5] it was 0.796; in test [6], 0.946. Also, the composite z-score was 0.943 in [7]; 0.311 in test [9]; -0.271 in [10]; 1.07 in test [11]; 3.37 in test [15]; -0.0534 in [17]. In addition, the composite z-score was 0.0883 in [18], 0.782 in [19] and -0.067 in [20]. Moreover, the z-score in test [8] is -0.374 (inactive); in test [12] it was -0.441 (inactive); in [13], 0.442 (inactive); in test [14] it was -0.364 (inactive); in test [16], -0.961 (inactive).

Regarding `[N-]=[N+]=NCc1ccccc1C[C@@]1(C(=O)N2CCOCC2)N=C(c2ccc(OCCCO)cc2)O[C@@H]1c1ccccc1CN=[N+]=[N-]`, the composite z-score in [1] was determined as 0.998; in [2], 0.232; in test [3] it was 0.266; in [4] it was 1.01; in test [5], 1.52; in test [6] it was 1.91. Moreover, the composite z-score in [7] was found to be 1.37; in test [9], 1.57; in test [10], 0.156; in [11], 1.58; in test [15] it was 3.28; in test [17], 0.743. For the same compound, the composite z-score in [18] came to 0.631; in test [19], 0.967; in [20] it was 0.662. Besides, the z-score is -3.63 (inactive) in [8]; 0.466 (inactive) in [12]; -0.559 (inactive) in test [13]; 28 (active) in test [14]; 0.291 (inactive) in [16].

On to `Cc1ccccc1C(O)C1C=CC2C(=O)N(C)C(=O)C2N1N1CCCCC1` (stereo not given), for which the composite z-score in [1] came to 0.363; in test [2], 0.831; in test [3], 0.108; in test [4] it was 1.13; in [5] it was 1.54; in test [6] it was 1.42. The composite z-score was 1.38 in [7]; 0.927 in [9]; -0.0296 in [10]; 1.11 in test [11]; 3.18 in test [15]; 0.331 in [17]. In addition, the composite z-score in [18] is 0.21; in test [19], 1.13; in test [20], -0.0044. Also, the z-score in test [8] was 0.703 (inactive); in [12] it was 0.299 (inactive); in [13], 0.619 (inactive); in test [14], -0.417 (inactive); in test [16], -1.24 (inactive).

Values taken from PubChem BioAssay.
